# Experimental data published in paper PMC11062922 (Nature Chemical Biology, 2023).
# Where two headings read alike, the source gives them in different places.
# Columns and labels:
# [1] = tested on: AAK1; parameters: species or system human, MV4-11 + K-562 + COLO205 + SK-N-BE2 + OVCAR-8; conditions: read-out: apparent Kd, n = 1
# [2] = target: Q6ZSR9 (human, UniProt Q6ZSR9); parameters: species or system MV4-11 + K-562 + COLO205 + SK-N-BE2 + OVCAR-8; conditions: read-out: apparent Kd, n = 1
# [3] = tested on: CSNK2A1;CSNK2A3; parameters: species or system human, MV4-11 + K-562 + COLO205 + SK-N-BE2 + OVCAR-8; conditions: read-out: apparent Kd, n = 1
# [4] = tested on: FLT4; parameters: species or system human, MV4-11 + K-562 + COLO205 + SK-N-BE2 + OVCAR-8; conditions: read-out: apparent Kd, n = 1
# [5] = tested on: GAK; parameters: species or system human, MV4-11 + K-562 + COLO205 + SK-N-BE2 + OVCAR-8; conditions: read-out: apparent Kd, n = 1
# [6] = tested on: GSK3A; parameters: species or system human, MV4-11 + K-562 + COLO205 + SK-N-BE2 + OVCAR-8; conditions: read-out: apparent Kd, n = 1
# [7] = tested on: GSK3B; parameters: species or system human, MV4-11 + K-562 + COLO205 + SK-N-BE2 + OVCAR-8; conditions: read-out: apparent Kd, n = 1
# [8] = tested on: PAK4; parameters: species or system human, MV4-11 + K-562 + COLO205 + SK-N-BE2 + OVCAR-8; conditions: read-out: apparent Kd, n = 1
# [9] = tested on: PKN1; parameters: species or system human, MV4-11 + K-562 + COLO205 + SK-N-BE2 + OVCAR-8; conditions: read-out: apparent Kd, n = 1
# [10] = tested on: PRKAG1; parameters: species or system human, MV4-11 + K-562 + COLO205 + SK-N-BE2 + OVCAR-8; conditions: read-out: apparent Kd, n = 1
# [11] = tested on: RET; parameters: species or system human, MV4-11 + K-562 + COLO205 + SK-N-BE2 + OVCAR-8; conditions: read-out: apparent Kd, n = 1
# [12] = tested on: SIK2; parameters: species or system human, MV4-11 + K-562 + COLO205 + SK-N-BE2 + OVCAR-8; conditions: read-out: apparent Kd, n = 1
# [13] = tested on: BMP2K; parameters: species or system human, MV4-11 + K-562 + COLO205 + SK-N-BE2 + OVCAR-8; conditions: read-out: apparent Kd, n = 1
# [14] = tested on: MELK; parameters: species or system human, MV4-11 + K-562 + COLO205 + SK-N-BE2 + OVCAR-8; conditions: read-out: apparent Kd; compound concentrations:100 nM and 1000 nM (sheet 'Samples'); n = 1
# [15] = tested on: PKN3; parameters: species or system human, MV4-11 + K-562 + COLO205 + SK-N-BE2 + OVCAR-8; conditions: read-out: apparent Kd; compound concentrations:100 nM and 1000 nM (sheet 'Samples'); n = 1
# [16] = tested on: CSNK2A2; parameters: species or system human, MV4-11 + K-562 + COLO205 + SK-N-BE2 + OVCAR-8; conditions: read-out: apparent Kd, n = 1
# [17] = tested on: NUAK1; parameters: species or system human, MV4-11 + K-562 + COLO205 + SK-N-BE2 + OVCAR-8; conditions: read-out: apparent Kd, n = 1
# [18] = tested on: CLK1; parameters: species or system human, MV4-11 + K-562 + COLO205 + SK-N-BE2 + OVCAR-8; conditions: read-out: apparent Kd; compound concentrations: 100 nM and 1000 nM (sheet 'Samples'), CATDS: 3.2985166948547001E-2; n = 1
# [19] = tested on: CLK4; parameters: species or system human, MV4-11 + K-562 + COLO205 + SK-N-BE2 + OVCAR-8; conditions: read-out: apparent Kd, compound concentrations: 100 nM and 1000 nM (sheet 'Samples'), n = 1
# [20] = compound concentrations:100 nM and 1000 nM (sheet 'Samples')
# Sequence of Q6ZSR9 (Q6ZSR9 whole entry, looked up): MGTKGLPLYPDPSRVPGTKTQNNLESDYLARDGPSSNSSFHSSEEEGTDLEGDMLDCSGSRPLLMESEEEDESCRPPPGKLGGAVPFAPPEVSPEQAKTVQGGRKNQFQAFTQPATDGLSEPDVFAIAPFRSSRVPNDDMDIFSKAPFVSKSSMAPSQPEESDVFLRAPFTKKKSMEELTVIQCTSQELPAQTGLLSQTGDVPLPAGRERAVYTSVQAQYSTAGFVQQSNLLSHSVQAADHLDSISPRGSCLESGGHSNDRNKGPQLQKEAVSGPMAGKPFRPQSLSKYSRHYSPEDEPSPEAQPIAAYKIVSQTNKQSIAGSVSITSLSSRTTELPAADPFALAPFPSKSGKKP
smiles,measurement,setting,value
COc1cc(Nc2nccc(N3CCC(NC(=O)c4cccc(NC(C)=O)c4)C3)n2)cc(OC)c1OC (centres unmarked) [GSK1379754A],potency estimated from few doses,"[1]; compound concentrations: 100 nM and 1000 nM (sheet 'Samples'), CATDS: 0.175205708840038",410 nM
same,potency estimated from few doses,"[2]; compound concentrations: 100 nM and 1000 nM (sheet 'Samples'), CATDS: 0.171045295105965",426 nM
Cc1ccccc1-n1ncc(C(=O)c2ccccc2)c1N [RO1151248-000],potency estimated from few doses,"[1]; compound concentrations: 100 nM and 1000 nM (sheet 'Samples'), CATDS: 2.38860019962077E-2",914 nM
same,potency estimated from few doses,"[3]; compound concentrations: 100 nM and 1000 nM (sheet 'Samples'), CATDS: 1.72589051675766E-2",2250 nM
same,potency estimated from few doses,"[4]; compound concentrations: 100 nM and 1000 nM (sheet 'Samples'), CATDS: 1.8880298651143101E-2",1670 nM
same,potency estimated from few doses,"[5]; compound concentrations: 100 nM and 1000 nM (sheet 'Samples'), CATDS: 3.2430470905267197E-2",506 nM
same,potency estimated from few doses,"[6]; compound concentrations: 100 nM and 1000 nM (sheet 'Samples'), CATDS: 2.9908240641474598E-2",584 nM
same,potency estimated from few doses,"[7]; compound concentrations: 100 nM and 1000 nM (sheet 'Samples'), CATDS: 2.52342080828949E-2",813 nM
same,potency estimated from few doses,"[8]; compound concentrations: 100 nM and 1000 nM (sheet 'Samples'), CATDS: 2.19543905026186E-2",1110 nM
same,potency estimated from few doses,"[9]; compound concentrations: 100 nM and 1000 nM (sheet 'Samples'), CATDS: 1.7045557740064301E-2",2350 nM
same,potency estimated from few doses,"[10]; compound concentrations: 100 nM and 1000 nM (sheet 'Samples'), CATDS: 2.5293867995276598E-2",809 nM
same,potency estimated from few doses,"[2]; compound concentrations: 100 nM and 1000 nM (sheet 'Samples'), CATDS: 2.32948628287949E-2",967 nM
same,potency estimated from few doses,"[11]; compound concentrations: 100 nM and 1000 nM (sheet 'Samples'), CATDS: 2.2142525707208802E-2",1090 nM
same,potency estimated from few doses,"[12]; compound concentrations: 100 nM and 1000 nM (sheet 'Samples'), CATDS: 2.40988460516664E-2",897 nM
CCn1c(-c2nonc2N)nc2c(C#CC(C)(C)O)nc(O[C@@H](CN)c3ccccc3)cc21.O=C(O)C(F)(F)F [GSK1007102B],potency estimated from few doses,[1]; [20],67.3 nM
same,potency estimated from few doses,[13]; [20],355 nM
same,potency estimated from few doses,[6]; [20],46.1 nM
same,potency estimated from few doses,[7]; [20],40.5 nM
same,potency estimated from few doses,[14],1040 nM
same,potency estimated from few doses,[8]; [20],39.8 nM
same,potency estimated from few doses,[9]; [20],37.6 nM
same,potency estimated from few doses,[15],2.06 nM
same,potency estimated from few doses,[10]; [20],765 nM
same,potency estimated from few doses,[2]; [20],111 nM
same,potency estimated from few doses,[11]; [20],1250 nM
O=C(O)C(F)(F)F.O=c1[nH]ccc2nc(N[C@@H]3CCNC3)nc(Nc3cc(Cl)cc(Cl)c3)c12 [GSK2188764A],potency estimated from few doses,[1]; [20],114 nM
same,potency estimated from few doses,[13]; [20],749 nM
same,potency estimated from few doses,[3]; [20],239 nM
same,potency estimated from few doses,[16]; [20],585 nM
same,potency estimated from few doses,[14],765 nM
same,potency estimated from few doses,[17]; [20],27.4 nM
same,potency estimated from few doses,[8]; [20],11 nM
same,potency estimated from few doses,[10]; [20],799 nM
same,potency estimated from few doses,[2]; [20],151 nM
same,potency estimated from few doses,[11]; [20],1350 nM
same,potency estimated from few doses,[12]; [20],1440 nM
CN(c1ccc(NC(=O)NCCN2CCOCC2)cc1)c1ccnc(Nc2ccc(CS(C)(=O)=O)cc2)n1.Cl [GW830365A],potency estimated from few doses,"[1]; compound concentrations: 100 nM and 1000 nM (sheet 'Samples'), CATDS: 5.9294254337115E-2",785 nM
same,potency estimated from few doses,"[13]; compound concentrations: 100 nM and 1000 nM (sheet 'Samples'), CATDS: 5.1935568412460401E-2",1150 nM
same,potency estimated from few doses,"[4]; compound concentrations: 100 nM and 1000 nM (sheet 'Samples'), CATDS: 0.17294643484613401",109 nM
same,potency estimated from few doses,"[2]; compound concentrations: 100 nM and 1000 nM (sheet 'Samples'), CATDS: 5.6296915490776901E-2",904 nM
same,potency estimated from few doses,"[11]; compound concentrations: 100 nM and 1000 nM (sheet 'Samples'), CATDS: 9.0906950139660506E-2",308 nM
CCN(CC)Cc1ccc(Nc2nccc(-c3cnn4ncccc34)n2)cc1 [GW780056X],potency estimated from few doses,"[1]; compound concentrations: 100 nM and 1000 nM (sheet 'Samples'), CATDS: 2.17265123337868E-2",1010 nM
same,potency estimated from few doses,"[13]; compound concentrations: 100 nM and 1000 nM (sheet 'Samples'), CATDS: 1.8132469854257299E-2",1950 nM
same,potency estimated from few doses,[18],346 nM
same,potency estimated from few doses,[19]; CATDS: 3.0818268189282499E-2,403 nM
same,potency estimated from few doses,"[16]; compound concentrations: 100 nM and 1000 nM (sheet 'Samples'), CATDS: 1.97839070790959E-2",1380 nM
same,potency estimated from few doses,"[6]; compound concentrations: 100 nM and 1000 nM (sheet 'Samples'), CATDS: 2.5871712918447001E-2",616 nM
same,potency estimated from few doses,"[7]; compound concentrations: 100 nM and 1000 nM (sheet 'Samples'), CATDS: 2.3506229340690101E-2",798 nM
same,potency estimated from few doses,"[17]; compound concentrations: 100 nM and 1000 nM (sheet 'Samples'), CATDS: 0.242637090604084",11.6 nM
same,potency estimated from few doses,"[2]; compound concentrations: 100 nM and 1000 nM (sheet 'Samples'), CATDS: 2.1989322106712401E-2",971 nM
Cc1cccc(Nc2nc(N[C@H]3CCNC3)ncc2C(N)=O)c1.Cl [GSK2197149A],potency estimated from few doses,[1]; [20],64.6 nM
same,potency estimated from few doses,[13]; [20],540 nM
same,potency estimated from few doses,[3]; [20],2150 nM
same,potency estimated from few doses,[5]; [20],343 nM
same,potency estimated from few doses,[17]; [20],1690 nM
same,potency estimated from few doses,[8]; [20],562 nM
same,potency estimated from few doses,[2]; [20],85.6 nM
same,potency estimated from few doses,[12]; [20],603 nM
CCn1c(-c2cccnc2O)nc2cnccc21 [SB-736715],potency estimated from few doses,"[1]; compound concentrations: 100 nM and 1000 nM (sheet 'Samples'), CATDS: 1.3866746573900799E-2",1530 nM
same,potency estimated from few doses,"[10]; compound concentrations: 100 nM and 1000 nM (sheet 'Samples'), CATDS: 1.40543588651099E-2",1490 nM
O=C1N=C(NCc2c(Cl)cccc2Cl)S/C1=C\c1ccc2ncccc2c1 [RO4600445-000],potency estimated from few doses,"[1]; compound concentrations: 100 nM and 1000 nM (sheet 'Samples'), CATDS: 0.26661690920713499",1130 nM
same,potency estimated from few doses,[19]; CATDS: 0.27673451036998298,1050 nM
same,potency estimated from few doses,"[2]; compound concentrations: 100 nM and 1000 nM (sheet 'Samples'), CATDS: 0.220638600653874",1680 nM
CN(C)CCNC(=O)Nc1ccc(N(C)c2ccnc(Nc3ccc(CS(C)(=O)=O)cc3)n2)cc1.Cl [GW830900A],potency estimated from few doses,[1]; [20],820 nM
same,potency estimated from few doses,[13]; [20],1220 nM
same,potency estimated from few doses,[4]; [20],1240 nM
same,potency estimated from few doses,[5]; [20],1450 nM
same,potency estimated from few doses,[17]; [20],1750 nM
same,potency estimated from few doses,[2]; [20],939 nM
NC(=O)c1cc(-c2ccccc2)cc2c(C3CCNCC3)c[nH]c12 [GSK301362A],potency estimated from few doses,[1]; [20],1980 nM
CCCc1cc(N2CCCN(C)CC2)nc2sc3c(N)ncnc3c12 [BI00604564],potency estimated from few doses,"[1]; compound concentrations: 100 nM and 1000 nM (sheet 'Samples'), CATDS: 0.13729874027545599",1990 nM
same,potency estimated from few doses,"[5]; compound concentrations: 100 nM and 1000 nM (sheet 'Samples'), CATDS: 0.27765104438225702",516 nM
same,potency estimated from few doses,"[2]; compound concentrations: 100 nM and 1000 nM (sheet 'Samples'), CATDS: 0.16382983501134099",1310 nM
CNCc1ccc(-c2cc(-c3nc(-c4ccc(S(=O)(=O)C(C)C)cc4)cnc3N)on2)cc1 [VE-822],potency estimated from few doses,[1]; [20],1850 nM
same,potency estimated from few doses,[6]; [20],684 nM
same,potency estimated from few doses,[7]; [20],810 nM
same,potency estimated from few doses,[2]; [20],1240 nM
